# Many of the other results were omitted from the sample, so hits are more common in it than they were.
# TbREL1 primary – TbREL1 inhibition, primary screen; P86926; TbREL1 RNA ligation, FRET fluorescence; inhibition, % at 9.66 µM; actives 0.49% (n = 89,000); AID 1117264;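 active means inhibition above the mean inhibition across all screened compounds plus 3 SD, cut at about 11% in these data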;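 further: 0% = plate median of test wells and 100% = NSC42067 control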
# Target sequence (P86926 whole entry, looked up): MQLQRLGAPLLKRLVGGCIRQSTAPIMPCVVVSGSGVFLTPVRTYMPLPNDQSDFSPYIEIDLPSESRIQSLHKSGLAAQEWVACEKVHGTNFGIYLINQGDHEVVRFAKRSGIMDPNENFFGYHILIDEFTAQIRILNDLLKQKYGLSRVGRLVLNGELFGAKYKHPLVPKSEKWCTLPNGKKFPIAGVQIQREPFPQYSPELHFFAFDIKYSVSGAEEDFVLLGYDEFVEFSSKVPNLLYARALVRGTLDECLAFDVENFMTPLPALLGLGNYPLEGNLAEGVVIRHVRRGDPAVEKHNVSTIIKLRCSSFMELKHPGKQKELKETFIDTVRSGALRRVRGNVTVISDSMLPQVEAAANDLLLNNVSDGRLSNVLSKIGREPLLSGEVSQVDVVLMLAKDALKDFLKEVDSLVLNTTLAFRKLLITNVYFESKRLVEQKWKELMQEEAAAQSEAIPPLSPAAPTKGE
# TbREL1 conf – TbREL1 inhibition, confirmation | TbREL1 RNA ligation, FRET fluorescence | actives 37% (n = 390) | AID 1117282 | shares compounds with TbREL1 primary | inhibition, % at 9.66 µM;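 active means mean inhibition across replicates above a set limit taken from the earlier primary screen, cut at about 11% in these data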;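 further: 0% = REL1 with substrate and DMSO and 100% = REL1 plus control inhibitor NSC42067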
# Starred values were filed as active, the others as inactive.
SMILES,TbREL1 primary,others
O=C(NCCc1c[nH]c2ccccc12)OCc1cn(-c2ccc(Cl)cc2)nn1,-1.3,
COC(=O)C1=C(C)N(Cc2ccc(C(F)(F)F)cc2)C(=NCc2ccccc2C(F)(F)F)NC1c1ccccc1C(F)(F)F (centres undefined),17.0*,TbREL1 conf=23.1*
COC(=O)C1=C(C)N(C)C(=NCc2ccc(OC)cc2)NC1c1ccccc1C(F)(F)F (centres undefined),5.8,
Cc1ccc(C)c(NC(=O)Cn2nnc(-c3ccncc3)n2)c1,1.4,
N#Cc1cccc(OCCCN2CCC(C(O)(c3ccccc3)c3ccccc3)CC2)c1,15.1*,TbREL1 conf=7.3
CNc1nc(N)c([N+](=O)[O-])c(Nc2cccc(OC)c2)n1,3.0,
C[C@@H]1CCCN1c1cccc2c1S(=O)(=O)N(C1CC1)CCCO2,5.4,
C#CCOCCOCCOCCNc1nc(N2CCN(C(=O)[C@H]([C@@H](C)CC)n3cc([C@@H](N)Cc4ccc(O)cc4)nn3)CC2)nc(N2CCN(C(=O)[C@H]([C@@H](C)CC)n3cc([C@@H](N)Cc4ccc(O)cc4)nn3)CC2)n1,8.8,
Cc1cc(C)n2c(SCCN3C(=O)c4ccccc4C3=O)nnc2n1,-0.1,
Cc1ccc(OCCN2CCN(C)CC2)c([N+](=O)[O-])c1,12.4*,TbREL1 conf=5.5
Cc1cc(NS(=O)(=O)c2ccc(NC(=O)CSc3nc4sc(C)c(C)c4c(=O)n3Cc3ccco3)cc2)nc(C)n1,-1.4,
CCC(C)NS(=O)(=O)c1ccc(F)c(C(=O)Nc2c(F)cc(F)cc2Br)c1 (centres undefined),19.0*,TbREL1 conf=1.8
Cc1ccc(S(=O)(=O)N2CCN(C(=O)c3cccn3C)CC2)cc1,6.2,
O=C(N/N=C\c1ccccn1)c1cccc(C(=O)N/N=C\c2ccccn2)n1,-7.3,
CCC[C@H]1[C@@H](OC(=O)NCc2ccc(C)cc2)CC[C@@]23CCCN2C(=O)CCC[C@@H]13,-3.3,
CCCOc1ccc(F)cc1-c1cc(C(=O)Nc2ccc(OC)c(OC)c2)[nH]n1,16.2*,
COC(=O)C1=C(C)N(Cc2ccccc2C(F)(F)F)C(=NCc2ccc3c(c2)OCO3)NC1c1ccccc1 (centres undefined),12.4*,TbREL1 conf=14.1*
CCC(C)(C)C(=O)N1CCc2cc(S(=O)(=O)N(C)Cc3ccco3)ccc21,-3.5,
CCOc1ccc(-n2c(COc3ccc(Cl)cc3)nnc2SCC(=O)Nc2ccc(OCc3ccccc3)cc2)cc1,1.4,
O=C(Cc1cccs1)N/N=C/c1ccccn1,3.3,
CC(C)C[C@H](NC(=O)c1nc[nH]c1C(=O)N[C@@H](CC(C)C)C(=O)OCc1ccccc1)C(=O)OCc1ccccc1,2.1,
Cc1ccc(S(=O)(=O)NCC2Cc3ccccc3N2S(=O)(=O)c2ccc(C)cc2)cc1 (centres undefined),-2.9,
CC1CCN(C2CCN(S(=O)(=O)c3ccc(C(F)(F)F)cc3)CC2)CC1,24.4*,TbREL1 conf=0.5
CCOC(=O)c1nn(-c2ccc(C)cc2)c(=O)c2c(N)scc12,1.0,
Cc1ccc(-n2c(SCC(=O)c3ccc(O)c(O)c3)nnc2-c2ccccc2)cc1,-4.1,
SMILES,TbREL1 primary,others
CCOc1ccc2nc(N(CCCN(C)C)C(=O)c3ccc(S(=O)(=O)N4CCCC4)cc3)sc2c1,0.8,
Cn1c(=O)cc(OCCCC(=O)Nc2cc(-c3cn[nH]c3)ccn2)c2ccccc21,1.4,
COc1ccc(S(=O)(=O)N2CCN(C(=O)CSc3nc4ccccc4nc3N3CCCCC3)CC2)cc1,5.8,
O=C(c1cc(Cl)ccc1F)N1CCCC(c2nc(-c3cccs3)no2)C1 (centres undefined),-1.9,
C[C@@H](NC(=O)Cn1cnc2c(OCc3ccccc3)ncnc21)c1cccc2ccccc12,-4.4,
O=C(CSc1nnc(-c2ccccc2F)n1Cc1ccco1)Nc1ccccc1-c1ccccc1,-1.3,
O=C(N[C@H](Cc1ccccc1)C(=O)NCc1cccc2ccccc12)[C@H]1O[C@@H](n2ccc(=O)[nH]c2=O)[C@H](O)[C@@H]1O,-1.0,
Cc1ccc(SCCC(=O)Nc2c(C)n(C)n(-c3ccccc3)c2=O)cc1,-0.7,
COc1ccc(-n2nnc3c(=O)n(CC(=O)N4CCCC4)cnc32)cc1,2.5,
CC(C)c1cc(C(C)C)c(S(=O)(=O)N2CCC(C(=O)NCc3cccs3)CC2)c(C(C)C)c1,-0.5,
Cc1ccc(-c2cc(C(=O)NN=Cc3cccc(OCc4ccccc4)c3)[nH]n2)cc1C,10.1,
Cc1cc(OCCOCCNCc2ccccc2)ccc1C(C)C,19.5*,TbREL1 conf=8.8
CCN1C(=NCc2ccco2)N[C@@H](c2cccc(C(F)(F)F)c2)C(C(=O)OC)=C1C,4.5,
O=C(CSc1nc2ccccc2n1CCc1ccccc1)c1ccc(O)c(O)c1,9.1,
C#CCNC(=O)C[C@@H]1C(=O)N2CCCC3=C2[C@@]1(C(=O)OC)CCCC3,-0.4,
Cc1ccc2nc(-c3ccc(NC(=O)CSc4nnc(-c5ccccc5)n4Cc4ccco4)cc3)sc2c1,-2.5,
COCCCNC(=O)c1oc(=O)c2ccccc2c1-c1ccc(C)cc1,1.2,
Cc1ccc(C(OCC(O)CN2CCCCC2)c2ccccc2)cc1 (centres undefined),13.0*,TbREL1 conf=5.5
Cc1cc(C)cc(NC(=O)NCCCN2CCN(c3ccc(F)cc3)CC2)c1,-0.8,
O=C(/C=C/c1cn(-c2ccccc2)nc1-c1cccnc1)NCCN1CCOCC1,2.3,
O=C1CCCCC1Nc1ccc([N+](=O)[O-])cc1 (centres undefined),18.3*,TbREL1 conf=1.9
COC(=O)[C@]12C[C@H](CC(=O)N3CCCC3)C(=O)N(Cc3cccc4ccccc34)C1=C[C@H](COCc1ccccc1)O[C@@H]2C,-1.4,
COc1ccc(C[C@H]2CN3C(=NC[C@@H]3C(C)C)N2C[C@H](C)NC(=O)c2ccc(C)c(Br)c2)cc1,13.1*,TbREL1 conf=19.7*
O=C(Nc1ccc(Cl)c(Cl)c1)C1CCN(c2nnc(-n3cccc3)s2)CC1,3.7,
Cc1ccc(C)c(NC(=O)CN(C)C(=O)Cc2ccccc2)c1,-1.1,
SMILES,TbREL1 primary,others
COc1ccc(Cl)cc1NC(=S)N1CCN(c2ncccn2)CC1,-0.7,
COC(=O)c1ccc(Cn2cc([N+](=O)[O-])cn2)cc1,3.4,
COc1ccc(CN(CCN2CCOCC2)C(=O)c2cccc(F)c2F)cc1OC,1.6,
Cc1cc(=O)[nH]c(SCC(=O)Nc2cccc(Cl)c2F)n1,7.8,
CCCCNc1c(-c2ccc(SC3CCCCC3)c(OC)c2)nc2ccc(Cl)cn12,25.0*,
Brc1ccc(-c2csc(N3CCC(c4nn[nH]n4)CC3)n2)cc1,-3.6,
Cc1ccc(S(=O)(=O)c2cc(Nc3ccccc3)ccc2O)cc1,3.2,
C=CC[C@@H](Cc1ccc(F)cc1)C(=O)OC[C@@H]1CCCN1C(=O)[C@@H](CC=C)CC(=O)N(CCO)Cc1ccccc1,-2.0,
O=C1C(C=NCc2cccnc2)=C(O)c2ccccc21,2.5,
O=C(Nc1cccs1)Nc1c(F)cc(F)cc1Br,-0.3,
O=C(CN1C(=O)c2ccccc2C1=O)Nc1cc([N+](=O)[O-])ccc1O,0.4,
COc1ccc(Oc2c(-c3cccs3)cnn(-c3ccc(C)cc3)c2=O)cc1,0.9,
CCCCN1CCN(C(=O)c2cn(C(C)c3ccccc3)nn2)CC1 (centres undefined),-2.1,

# Bioassay records (PubChem)
